Drawing on PubChem BioAssay, this text covers cell count and inhibition for 14 compounds.

Calls of active or inactive are those of the source.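 The calls were made as follows: active = inhibition above 20% together with a positive visual image hit; inconclusive = visual image hit but inhibition not above 20%; inactive = no visual image hit.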

For orientation: inhibition means the drop in the measured response relative to a control, in per cent.

The test can be described thus: inhibitors of TNFa-induced NFkB p65 translocation, primary screen, imaging, HUVEC, MLSMR starter and 10KST1 sets (AID 438).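 Also: compound added about 3h40 before a 20 min TNFalpha stimulation.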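 As to inhibition: signal is the nuclear over cytoplasmic p65 intensity ratio per well.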 The note with it: HUVEC TNFa-induced p65 nuclear translocation; cell count: measured here: nuclei count (cytotoxicity indicator), at 2.08 µM; inhibition: at 2 µM, stronger effect = higher value, 0% TNFa-plus-vehicle, 100% no-TNFa wells.
As for `Cn1c(SCc2cccc3ccccc23)nnc1-c1ccco1`, the cell count stood at 574 and the inhibition was 1.6% (inactive).

Regarding `COc1ccc(CC(=O)OCC(=O)NC(=O)NC2CCCCC2)cc1`, the cell count was 505 and the inhibition was -13.7% (inactive).

Consider `CCn1c(C)nc2cc(C(=O)OC(C(F)(F)C(F)F)C(F)(F)C(F)F)ccc21`, for which the cell count came to 358 and the inhibition was 6% (inactive).

As to `CCCn1c2c(c(O)c(C(=O)NC)c1=O)CCCC2`, the inhibition was 3.4% (inactive) and the cell count is 323.

As to `COCCNC(=O)CN(C)S(=O)(=O)c1ccc2c(c1)OCCO2`, the inhibition was -12.1% (inactive) and the cell count was 577.

For `O=C(CN1C(=O)CC(c2ccco2)Sc2ccccc21)Nc1ccc2c(c1)OCCO2` (stereo not drawn), the inhibition is -2.8% (inactive) and the cell count is 809.

As to `COc1ccc2c(c1)CCc1c(C(=O)NCc3cccnc3)noc1-2`, the cell count turned out to be 358 and the inhibition was 5.4% (inactive).

For `OCc1nc(CO)n(Cc2ccccc2)n1`, the inhibition is -17.6% (inactive) and the cell count worked out at 447.

Turning to `CC(=O)Nc1ccc(NC(=O)c2ccccc2N(C)S(C)(=O)=O)cc1`, the cell count came out at 408 and the inhibition was 0.5% (inactive).

Take `Cc1noc(NS(=O)(=O)c2ccc(NC(=O)CCC3CCCC3)cc2)c1C`: the cell count is 472 and the inhibition is 2.1% (inactive).

Regarding `CCCNC(=O)c1c(N)n(-c2cc(OC)cc(OC)c2)c2nc3ccccc3nc12`, the cell count was 587 and the inhibition is -7% (inactive).

As to `Cc1ccc(CN2C(=O)CCC2C(=O)NCC2CCCO2)cc1` (stereo not drawn), the inhibition is 10.5% (inactive) and the cell count came to 317.

In the case of `COc1ccc(CC(NC(C)=O)C(=O)NC2CCN(c3nc(C)cc(C)c3C#N)CC2)c(OC)c1` (stereo not drawn), the inhibition is -7.4% (inactive) and the cell count worked out at 750.

On to `CC1(C)CC(=O)c2c(O)cc(O)cc2O1`, for which the cell count is 652 and the inhibition was -15.6% (inactive).
